MITF inh = blocks human microphthalmia-associated transcription factor; inhibition, % at 2.6 µM; AlphaScreen MITF homodimerization, bead proximity signal; O75030; 650,000 compounds, 0.91% hits; in the data active means inhibition above about 50%;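 further: 0% = vehicle wells with protein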
FBW7 activator = activators of human E3 ligase FBW7; Q969H0; AlphaScreen FBW7–phospho-cyclin E peptide binding, activator screen; normalized activity (activation), % at 26.1 µM; 650,000 compounds, 0.13% hits; AID 1259310; in the data active means normalized activity above about 1.9%;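 further: purified mutant Fbw7 with reduced substrate affinity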
GPR151 activ = human GPR151 activation. PathHunter beta-arrestin GPR151 cells, luminescence. activation, % at 11.2 µM. 650,000 compounds, 1% hits. AID 1508602; in the data active means activation above about 4.9%;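 further: 0% = median of compound wells and 100% = cells with positive control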
Target sequence (Q8TDV0 whole entry, looked up): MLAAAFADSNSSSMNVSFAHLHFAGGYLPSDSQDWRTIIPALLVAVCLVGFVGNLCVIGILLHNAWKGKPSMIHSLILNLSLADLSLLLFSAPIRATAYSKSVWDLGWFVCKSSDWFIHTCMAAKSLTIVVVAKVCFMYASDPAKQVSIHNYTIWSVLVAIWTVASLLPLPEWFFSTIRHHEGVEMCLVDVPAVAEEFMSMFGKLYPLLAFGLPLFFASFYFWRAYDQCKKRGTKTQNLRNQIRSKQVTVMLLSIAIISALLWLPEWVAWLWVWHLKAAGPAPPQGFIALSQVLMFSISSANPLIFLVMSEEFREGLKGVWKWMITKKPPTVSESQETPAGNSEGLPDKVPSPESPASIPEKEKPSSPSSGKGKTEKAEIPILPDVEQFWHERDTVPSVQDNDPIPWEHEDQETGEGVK
TEAD-YAP block = TEAD-YAP interaction inhibition | HEK-TIYL cells, TEAD-Gal4/YAP UAS-luciferase luminescence | inhibition, % at 9.12 µM | 640,000 compounds, 1.4% hits | AID 1259422; in the data active means inhibition above about 32%;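 further: 0% = median of test compound wells and 100% = reference inhibitor wells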
Starred values were filed as active, the others as inactive. This is a sample that favours compounds with a hit; in the whole collection about 3.5% have one here.

SMILES | MITF inh | FBW7 activator | GPR151 activ | TEAD-YAP block
CC1CCCN(C2=NC(=O)/C(=C\c3ccc(O)cc3)S2)C1 (stereo not given) | -4 | 0 | -2 | 61*
O=C(NCc1ccccn1)c1cccc(OC2CCN(Cc3nccs3)CC2)c1 | -4 | 0 | -1 | 11
COc1cc(CC2(CCC(=O)NCC(C)Oc3cccnc3)CCC(=O)N2)ccc1F (stereo not given) | 17 | 2.1* | 0 | -4
CCOC(=O)c1ccc(NC(=O)C2CCCN(c3nnc(N4CCCC4=O)s3)C2)cc1 (stereo not given) | 12 | 0 | -2 | 2
COc1ccc(C2/C(=C(/O)c3ccc(C)cc3)C(=O)C(=O)N2Cc2cccnc2)c(OC)c1 (stereo not given) | -1 | 0 | 1 | -1
O=C(c1ccc2c(c1)CCO2)N1CCC2(CC1)OCc1cc(Cl)ccc1O2 | 15 | 0 | 1 | 37*
Cc1cc(OCC(=O)Nc2ccc3oc(-c4ccccc4Br)nc3c2)cc(C)c1Cl | 25 | 2.0* | 3 | 3
COc1ccc(C2NC(=S)NC(C)=C2C(=O)c2ccccc2)cc1 (stereo not given) | 17 | 0 | -2 | 57*
COc1ccc(-c2cnc3ccc(NCc4ccc5c(c4)OCO5)nn23)cc1 | -9 | 0 | -1 | 36*
Cc1ccc(/C=C2\SC(=S)N(/N=C/c3cc([N+](=O)[O-])ccc3O)C2=O)o1 | 74* | -1 | 0 | 3
CCCn1cc(NC(=O)c2ccnc(-c3ccccc3O)c2)cn1 | 21 | 1 | 0 | -69
CCN1CCN(C2CCN(Cc3cccc([N+](=O)[O-])c3)CC2)CC1 | 23 | 0 | 2 | 8
CCn1cccc/c1=N\c1cccc[n+]1CC | 1 | 0 | 2 | 50*
Cc1cc(NC(=O)NC(=O)c2cccc(Cl)c2)n[nH]1 | 3 | 0 | -4 | -39
CCOC(=O)c1oc2ccccc2c1NC(=O)c1ccccc1OCC | 7 | 0 | 0 | 53*
Cc1ccc2nc(Nc3nc(C)c(C)c(=O)[nH]3)nc(C)c2c1 | 4 | 0 | 0 | -32
C/C(=N/NC(=O)CNC(=O)c1ccco1)c1ccc([N+](=O)[O-])cc1 | 7 | 0 | 1 | -1
CCc1nnc(NC(=O)C(Cc2ccccc2)N2C(=O)C3C4C=CC(C4)C3C2=O)s1 (stereo not given) | -5 | 0 | 0 | -5
CC(NC(=O)CCl)C1COc2ccccc2O1 (stereo not given) | 1 | 0 | 0 | 37*
CC(C)n1cnc2c(Nc3ccccc3)nc(Nc3cnccn3)nc21 | 9 | 0 | 0 | -24
O=C(CCn1nnc2ccccc2c1=O)NCCc1c[nH]c2ccccc12 | 5 | 0 | 0 | 10
Oc1ccc(CCNc2ncnc3nc(N4CCN(c5ccccn5)CC4)[nH]c23)cc1 | 10 | 0 | 0 | 39*
Cc1cncc2cccc(NC3CCNC3)c12 (stereo not given) | 8 | 0 | 0 | 69*
c1ccc(-c2cn3nc4c(nc3n2)CCCC4)cc1 | 3 | 0 | -9 | 85*
Cc1ccc(-n2c(-c3ccc(Cl)cc3)c[n+]3c2CCC3)cc1 | -6 | 0 | 2 | 64*
SMILES | MITF inh | FBW7 activator | GPR151 activ | TEAD-YAP block
CCn1cnc2scc(-c3cccc([N+](=O)[O-])c3)c2c1=O | 13 | 0 | 1 | -6
Cc1ccc(CN2CCCC(C(=O)N3CCCCC3)C2)cc1 (stereo not given) | 34 | 0 | 1 | 6
COc1ccc(S(=O)(=O)Nc2ccc(Br)cc2)cc1N | -2 | 0 | 4 | -9
Clc1cccc(OCCn2cncn2)c1 | -6 | 0 | -1 | -6
CN1CCN(c2cc(-c3ccncc3)nc(-c3cccnc3)n2)CC1 | 0 | 0 | 3 | 61*
O=c1c(=NNc2nn[nH]n2)c(=O)c2ccccc12 | 5 | -1 | 0 | 98*
COc1ccc(/C=N\n2nnc3ccccc32)cc1 | 3 | 0 | -7 | 85*
CC(=O)Nc1nc(-c2cccs2)c(-c2ccccc2)s1 | -2 | 0 | 0 | 9
COc1ccc(C=Nc2ccc(Cl)c([N+](=O)[O-])c2)cc1OC | 3 | 0 | 0 | 8
Cc1cc(NCCc2ccc(O)cc2)nc(-c2ccc(N3CCN(C)CC3)cc2)n1 | 13 | 0 | 2 | 53*
COCc1nc2ccccc2n1CCc1noc(-c2ccc(OC)cc2)n1 | 2 | 1 | 3 | -2
CCOC(=O)c1csc(NC(=O)c2ccc(S(=O)(=O)N3CCc4ccccc43)cc2)n1 | 20 | 0 | 0 | 35*
COc1cccc(N2CC(O)=C(c3nc4ccccc4[nH]3)C2=N)c1 | 1 | 0 | 1 | 37*
CCN(CC(=O)NC(C)C)c1ccc([N+](=O)[O-])cc1Cl | 8 | 0 | -2 | 6
O=C(N/N=C/c1ccc(O)c(I)c1)c1ccc2c(c1)OCCO2 | -12 | 0 | 1 | -15
O=C(Oc1ccc(-c2ccccc2)cc1)c1cccc2c1NC(C(=O)O)C1CC=CC21 (stereo not given) | 51* | 0 | 0 | -15
O=C(CCC(=O)N/N=C/c1ccc(Cl)s1)N/N=C/c1ccc(Cl)s1 | -2 | 0 | 0 | -8
Cc1ccc(CNC(=O)CCC2CCCN(C(=O)c3cnsn3)C2)o1 (stereo not given) | -11 | 0 | 0 | 1
COc1ccc(CCNc2nc(Cl)ncc2C)cc1 | 13 | 0 | 1 | 42*
O=C(CN1CCC(Cn2cnc3ccccc32)CC1)Nc1nc2ccc(F)cc2s1 | 36 | 0 | 1 | 56*
COc1cccc2cc(C(=O)NC3CCCCC3)c(=O)oc12 | -6 | 0 | -2 | -65
C=CCOC(=O)C1=C(C)Nc2nnnn2C1c1cccc(OC)c1 (stereo not given) | 12 | 0 | -1 | 50*
Cc1ccc(CSCC(=O)N/N=C/c2ccccc2O)cc1 | 19 | 0 | 0 | 1
CC1CCN(C2=NC(=O)/C(=C\c3ccccc3Cl)S2)CC1 | 9 | 0 | 1 | -32
CCOC(=O)c1ccc(-n2c(C)cn3c4c(=O)n(C)c(=O)n(C)c4nc23)cc1 | -6 | 0 | 1 | -1
SMILES | MITF inh | FBW7 activator | GPR151 activ | TEAD-YAP block
CCNC(=O)[C@@H]1C[C@@H](NC2CCCCCC2)CN1C1Cc2ccccc2C1 | 6 | 0 | 1 | -1
NC(=O)c1sc2nc3c(cc2c1N)CCCCC3 | 1 | 0 | -8 | 68*
COc1ccccc1CNS(=O)(=O)c1cc(C(=O)Nc2ccc(Br)cc2)ccc1F | 1 | 0 | 3 | 33*
O=C(Nc1ccc(Cl)cn1)c1ccc(C2CCCCC2)cc1 | 18 | 0 | -1 | 40*
O=C(O)C1CCC(CN(Cc2ccc(F)cc2)S(=O)(=O)c2ccc(Br)cc2)CC1 (stereo not given) | 21 | 0 | -2 | -2
COc1ccccc1NS(=O)(=O)c1cccc(S(=O)(=O)Nc2ccccc2OC)c1 | 7 | 0 | -1 | 9
CC12CC3CC(C1)CC(C(=O)Nc1nn[nH]n1)(C3)C2 | -1 | 0 | -1 | 8
COC(=O)c1sc2ccccc2c1NC(=O)c1ccc(C(=O)c2ccccc2)cc1 | 11 | 0 | 2 | 7
